Reference: PubChem BioAssay AID1159580 (chemical genetic matrix, 2015)
Where “and” joins values, the source holds several entries; their conditions need not be identical. Equal values may be shown once. The campaign covered roughly 5,500 compounds. About 2,000 (36%) were called active. Another 18% or so got no clear call; they are omitted. Cut-off read from the data, not from the text of the source: active = normalized growth mostly below about 0.91 (no sharp cut-off); inconclusive = no clear call, values can overlap the other calls; inactive = mostly above about 0.92. The list shows a part of the results.

Assay: chemical genetic growth profiling, strain panel (AID 1159580);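 note: tested at 20 µM; growth read once vehicle control cultures reached saturation at 30 °C; 1 = growth at the plate median or of vehicle wells; lower values mean less growth of the strain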
Conditions: S. cerevisiae deletion strains, growth OD

Measured: normalized growth

CC(=O)N=c1sc(S(N)(=O)=O)nn1C
inactive: locus YAL013W, strain DEP1, hits give low values 1.01 | locus YAL021C, strain ccr4, hits give low values 1.01 | locus YAL026C, strain drs2, hits give low values 1.01 | locus YAL030W, strain snc1, hits give low values 1 | locus YBL061C, strain skt5, hits give low values 1.01 | locus YBR009C, strain hhf1, hits give low values 1 | locus YBR021W, strain FUR4, hits give low values 1.02 | locus YBR023C, strain chs3, hits give low values 1.01 | locus YBR171W, strain sec66, hits give low values 1.03 | locus YBR229C, strain ROT2, hits give low values 1.01 | locus YBR231C, strain swc5, hits give low values 1.02 | locus YBR279W, strain paf1, hits give low values 1.01 | locus YCL011C, strain gbp2, hits give low values 1.01 | locus YCL016C, strain dcc1, hits give low values 1.01 | locus YCL029C, strain bik1, hits give low values 0.995 | locus YCL061C, strain MRC1, hits give low values 1.01 | locus YCL069W, strain vba3, hits give low values 1.01 | locus YCR088W, strain abp1, hits give low values 1.01 | locus YDL005C, strain med2, hits give low values 1.01 | locus YDL035C, strain GPR1, hits give low values 1.03 | locus YDL040C, strain nat1, hits give low values 0.999 | locus YDL074C, strain BRE1, hits give low values 0.995 | locus YDL101C, strain DUN1, hits give low values 1.01 | locus YDL134C, strain PPH21, hits give low values 1.02 | locus YDL185W, strain tfp1, hits give low values 1.01 | locus YDL192W, strain arf1, hits give low values 1.01 | locus YDR001C, strain nth1, hits give low values 1 | locus YDR069C, strain doa4, hits give low values 1.01 | locus YDR101C, strain arx1, hits give low values 1 | locus YDR137W, strain rgp1, hits give low values 1.04 | locus YDR150W, strain NUM1, hits give low values 1 | locus YDR159W, strain sac3, hits give low values 0.998 | locus YDR162C, strain NBP2, hits give low values 1.02 | locus YDR195W, strain ref2 0.991 | locus YDR297W, strain sur2, hits give low values 1 | locus YDR318W, strain mcm21, hits give low values 1.02 | locus YDR334W, strain swr1, hits give low values 1.01 | locus YDR335W, strain msn5, hits give low values 1.01 | locus YDR388W, hits give low values 1.01 | locus YDR392W, strain spt3, hits give low values 1.02 | locus YDR502C, strain sam2, hits give low values 0.998 | locus YEL003W, strain gim4, hits give low values 1.01 | locus YEL037C, strain rad23, hits give low values 1 | locus YEL061C, strain CIN8 (second series), hits give low values 1.01 | locus YEL061C, strain CIN8, hits give low values 1 | locus YER015W, strain faa2, hits give low values 0.989 | locus YER016W, strain bim1, hits give low values 1.01 | locus YER110C, hits give low values 1.02 | locus YER111C, strain swi4, hits give low values 0.994 | locus YER155C, strain BEM2 (second series), hits give low values 1.02 | locus YER155C, strain BEM2, hits give low values 1 | locus YER167W, strain BCK2, hits give low values 1.02 | locus YFR010W, strain ubp6, hits give low values 1.02 | locus YGL078C, strain dbp3, hits give low values 1 | locus YGL086W, strain mad1, hits give low values 0.998 | locus YGL167C, strain pmr1, hits give low values 1.01 | locus YGL173C, strain kem1, hits give low values 1.01 | locus YGL227W, strain vid30, hits give low values 1.01 | locus YGL240W, strain doc1, hits give low values 1.03 | locus YGL248W, strain PDE1, hits give low values 0.997 | locus YGL253W, strain hxk2, hits give low values 1.02 | locus YGR135W, strain pre9, hits give low values 1.06 | locus YGR252W, strain gcn5, hits give low values 1.01 | locus YHR013C, strain ard1, hits give low values 1.03 | locus YHR027C, strain rpn1, hits give low values 1.02 | locus YHR030C, strain SLT2, hits give low values 1 and 1.06 | locus YHR079C, strain IRE1 (second series), hits give low values 1.01 | locus YHR079C, strain IRE1, hits give low values 1.06 | locus YHR094C, strain hxt1, hits give low values 1.01 | locus YHR129C, strain ARP1, hits give low values 1.02 | locus YHR142W, strain chs7, hits give low values 1.02 | locus YHR200W, strain rpn10, hits give low values 1.01 | locus YIL066C, strain RNR3, hits give low values 1 | locus YIL073C, strain SPO22, hits give low values 1.07 | locus YIL125W, strain kgd1, hits give low values 0.997 | locus YIR030C, strain dcg1, hits give low values 0.996 | locus YJL092W, strain hpr5, hits give low values 1.02 | locus YJL095W, strain BCK1 (second series), hits give low values 1.01 | locus YJL095W, strain BCK1, hits give low values 0.989 and 1.05 | locus YJL115W, strain asf1, hits give low values 1.01 | locus YJL129C, strain trk1, hits give low values 1 | locus YJL134W, strain LCB3, hits give low values 1.01 | locus YJL154C, strain vps35, hits give low values 1 | locus YJL164C, strain tpk1, hits give low values 1.01 | locus YJL166W, strain qcr8, hits give low values 0.998 | locus YJL168C, strain set2, hits give low values 1.01 | locus YJL187C, strain SWE1 (second series), hits give low values 0.984 | locus YJL187C, strain SWE1, hits give low values 1.01 | locus YJR043C, strain POL32, hits give low values 0.986 | locus YJR066W, strain TOR1, hits give low values 0.984
